Structures are written as SMILES. The source made the active and inactive calls. Unless noted, the rule behind the calls is not given here.

The nature of assay [1]: compound effects on lung adenocarcinoma cell viability – A549, calcein-AM fluorescence, 48 h, basal, profiling panel (AID 1162). Note: test concentration not given here. To be noted: higher = more signal.
Assay [2] is described as follows: compound effects on differentiated 3T3-L1 adipocyte viability – cell-based, 3T3-L1 adipocytes, calcein-AM fluorescence, 48 h, basal, profiling panel (AID 1163). Note: test concentration not given here. The note with it: 3T3-L1 adipocytes viability, higher = more signal.
Assay [3] is described as follows: compound effects on hepatocellular carcinoma cell viability – HepG2, calcein-AM fluorescence, 48 h, basal, profiling panel (AID 1164). Note: test concentration not given here. The note with it: higher = more signal.
Assay [4] in a line: compound effects on multiple myeloma cell viability – MM1S, calcein-AM fluorescence, 48 h, basal, profiling panel (AID 1165).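 Note: viability of MM1S multiple myeloma cells under basal unstimulated conditions; test concentration not given here.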 To be noted: higher = more signal.
The nature of assay [5]: calcein-AM signal in unstimulated myeloma cells – cell-based, calcein-AM fluorescence, 48 h, PK04 Diversity Set, profiling panel (AID 1166).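 Note: cells grown under basal conditions without added stimulus; test concentration not given here.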 The note with it: RPMI8226 myeloma viability, higher = more signal.
The nature of assay [6]: JC-1 mitochondrial signal, unstimulated HepG2 cells – cell-based, JC-1 fluorescence, 24 h, 100 nL compound, profiling panel (AID 1167). Note: test concentration not given here. To be noted: HepG2 mitochondrial potential, higher = more signal.
Assay [7] in a line: JC-1 mitochondrial signal, unstimulated adipocytes – cell-based, JC-1 fluorescence, 3T3-L1 adipocytes, 24 h, 100 nL compound, profiling panel (AID 1168). Note: test concentration not given here. The note with it: JC-1 mitochondrial fluorescence, higher = more signal, called active from +8 up or from −8 down.
The nature of assay [8]: JC-1 mitochondrial signal, unstimulated myeloma cells – cell-based, JC-1 fluorescence, RPMI8226, 24 h, 100 nL compound, profiling panel (AID 1169). Note: test concentration not given here. The note with it: JC-1 mitochondrial potential fluorescence, higher = more signal.
Assay [9] can be described thus: JC-1 mitochondrial signal, unstimulated MM1S myeloma – cell-based, JC-1 fluorescence, 24 h, 100 nL compound, profiling panel (AID 1170). Note: test concentration not given here. The note with it: MM1S mitochondrial potential, higher = more signal.
The nature of assay [10]: resazurin metabolic signal in A549 cells – cell-based, resazurin fluorescence, 24 h, PK04 Diversity Set, profiling panel (AID 1171). Note: test concentration not given here. To be noted: A549 viability, higher = more signal, called active from +8 up or from −8 down. On the technique in general: Resazurin is reduced to fluorescent resorufin, in cell work by metabolically active cells.
Assay [11] is described as follows: resazurin metabolic signal in HepG2 cells – cell-based, resazurin fluorescence, 24 h, PK04 Diversity Set, profiling panel (AID 1172). Note: test concentration not given here. To be noted: HepG2 viability, higher = more signal.
A short description of assay [12]: budding yeast growth changes without added modifier – OD600, strain BY4716, 24 h, basal condition, primary screen (AID 1173). The note with it: S. cerevisiae BY4716 growth, OD600, 24 h; higher = more signal, called active from +8 up or from −8 down.
The nature of assay [13]: viability profiling in MM1S myeloma cells – cell-based, resazurin fluorescence, basal, 24 h, PK04 Diversity Set, profiling panel (AID 1174). Note: test concentration not given here. The note with it: higher = more signal, called active from +8 up or from −8 down.
The target of assay [14] is Dihydroorotate dehydrogenase (quinone), mitochondrial (Plasmodium falciparum (isolate 3D7)) (UniProt Q08210). As to the kind of experiment: inhibition of P. falciparum DHODH – biochemical, C-terminal His tag, absorbance 600 nm, primary screen (AID 1175).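 Note: recombinant parasite enzyme with a five histidine tag at its C terminus; test concentration not given here.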 To be noted: PfDHODH enzyme, DCIP absorbance 600 nm; higher = more signal, called active from +8 up or from −8 down.
Chain of Dihydroorotate dehydrogenase (quinone), mitochondrial (Plasmodium falciparum (isolate 3D7)) (Q08210 whole entry, looked up): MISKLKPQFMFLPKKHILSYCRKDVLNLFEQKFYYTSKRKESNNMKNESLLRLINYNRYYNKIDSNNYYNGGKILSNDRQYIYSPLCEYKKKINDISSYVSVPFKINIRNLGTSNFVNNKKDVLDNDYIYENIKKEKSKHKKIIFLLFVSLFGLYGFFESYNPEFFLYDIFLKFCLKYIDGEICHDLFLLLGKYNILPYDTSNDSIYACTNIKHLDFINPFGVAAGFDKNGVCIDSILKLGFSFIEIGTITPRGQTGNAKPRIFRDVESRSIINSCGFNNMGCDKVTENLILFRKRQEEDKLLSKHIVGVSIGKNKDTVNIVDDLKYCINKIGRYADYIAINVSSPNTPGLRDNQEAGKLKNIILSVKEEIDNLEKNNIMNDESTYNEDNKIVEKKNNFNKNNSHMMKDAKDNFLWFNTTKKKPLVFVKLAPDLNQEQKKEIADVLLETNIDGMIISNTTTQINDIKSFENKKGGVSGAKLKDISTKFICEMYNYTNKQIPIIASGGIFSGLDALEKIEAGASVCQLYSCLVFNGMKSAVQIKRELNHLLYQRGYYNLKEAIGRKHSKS
Assay [15] is described as follows: inhibition of PAO1 biofilm formation – strain PAO1, LB-PBS medium, absorbance 600 nm, primary screen (AID 1176). Note: test concentration not given here. The note with it: P. aeruginosa PAO1 growth/biofilm, A600, 12 h; higher = more signal.
A short description of assay [16]: growth modulation of vineyard yeast isolate – strain RM11-1a, OD600, basal, 24 h, primary screen (AID 1177).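 Note: cultures grown under basal conditions with no added stressor; test concentration not given here.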 The note with it: S. cerevisiae RM11-1a growth, OD600, 24 h; higher = more signal, called active from +8 up or from −8 down.
The nature of assay [17]: growth of efflux-deficient E. coli DRC39 – strain DRC39, OD650, 24 h, E. coli filamentation inducers, primary screen (AID 1178).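 Note: growth measured as culture turbidity by optical density at 650 nm; test concentration not given here.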 To be noted: E. coli DRC39 acrAB, higher = more signal, called active from +8 up or from −8 down.
The nature of assay [18]: growth of efflux-deficient E. coli DRC39 – strain DRC39, OD650, 48 h, E. coli filamentation inducers, primary screen (AID 1179).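 Note: screen aims at cell division blockers that make cells filament.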 To be noted: E. coli DRC39 delta-acrAB growth, higher = more signal, called active from +8 up or from −8 down.
Assay [19] in a line: viability profiling in RPMI8226 myeloma cells – cell-based, resazurin fluorescence, basal, 24 h, PK04 Diversity Set, profiling panel (AID 1180).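 Note: RPMI8826 multiple myeloma cell line at 5000 cells per well; test concentration not given here.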 To be noted: higher = more signal.
The target of assay [20] is E3 ubiquitin-protein ligase XIAP (Homo sapiens) (UniProt P98170). As to the kind of experiment: small molecules binding XIAP protein – biophysical, small-molecule microarray, fluorescence 635 nm, primary screen (AID 1181).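 Note: score merges 667 nm emission and signal to noise over triplicate slides.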 The note with it: higher = more signal.
Chain of E3 ubiquitin-protein ligase XIAP (Homo sapiens) (P98170 whole entry, looked up): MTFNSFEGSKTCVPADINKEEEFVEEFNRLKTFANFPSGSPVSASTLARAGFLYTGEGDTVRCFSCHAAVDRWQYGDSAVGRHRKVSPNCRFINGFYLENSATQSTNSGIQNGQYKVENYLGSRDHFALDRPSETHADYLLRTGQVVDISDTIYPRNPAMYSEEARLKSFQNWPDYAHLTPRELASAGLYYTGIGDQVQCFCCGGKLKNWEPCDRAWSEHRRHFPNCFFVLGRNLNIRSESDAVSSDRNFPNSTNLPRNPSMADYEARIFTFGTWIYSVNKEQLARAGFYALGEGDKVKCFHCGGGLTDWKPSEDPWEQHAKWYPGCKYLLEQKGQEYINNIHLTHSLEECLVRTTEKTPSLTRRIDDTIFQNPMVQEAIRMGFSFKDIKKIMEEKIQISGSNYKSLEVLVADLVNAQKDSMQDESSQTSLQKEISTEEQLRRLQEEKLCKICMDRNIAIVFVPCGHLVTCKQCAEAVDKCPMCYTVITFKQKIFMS

In the case of `C=C(CC1([C@@H](NP(=O)(c2ccccc2)c2ccccc2)[C@H]2C[C@@H]2CCN(C(=O)OCC)S(=O)(=O)c2ccc(C)cc2)CC1)c1ccccc1`, the z-score in assay [1] was -2.02; in assay [2], 1.2; in assay [3] it was -1.12; in [4], -0.798; in [5] it was -3.89; in assay [6], 4.8. The z-score in assay [7] is -1.47 (inactive); in [8], -0.699; in [9], -1.09; in assay [10] it was 0.789 (inactive); in [11], 0.716; in [12], 1.97 (inactive). Also, the z-score is -1.59 (inactive) in assay [13]; 0.687 (inactive) in [15]; 1.52 (inactive) in assay [16]; 0.104 (inactive) in [17]; -0.194 (inactive) in assay [18]; -1.05 in assay [19]. The values for the composite z-score in [14] and in assay [20] were 0.0407 (inactive) and 0.303, respectively.
On to `C=C(COC)/C(=C/C[C@@H](OC(C)=O)c1ccccc1OCCO)c1cc(C(=O)OC)ccc1OC`, for which the z-score in assay [1] was 1.2; in [2], -2.49; in assay [3], 0.5; in assay [4] it was -3.3; in assay [5], -0.866; in [6] it was 0.751. Besides, the z-score in assay [7] is 0.00709 (inactive); in assay [8], -0.338; in [9], -0.875; in assay [10], 0.368 (inactive); in assay [11], -0.0418; in assay [12], 0.487 (inactive). Besides, the z-score in assay [13] is -0.705 (inactive); in assay [15], 0.543 (inactive); in [16], 0.759 (inactive); in assay [17], 0.013 (inactive); in assay [18] it was -0.199 (inactive); in [19] it was -0.316. Further, the composite z-score was -0.069 (inactive) in assay [14] and -0.0279 in [20].
Regarding `CCN(CC)c1ccc(N2CC=CC34O[C@@H]5C=CCOC(=O)[C@@H]5[C@H]3C(=O)N(CCCO)[C@@H]4C2=O)cc1` (stereo not given in full), the z-score was -0.0867 in [1]; 1.85 in [2]; -0.244 in assay [3]; 1.8 in assay [4]; 0.28 in [5]; 0.432 in assay [6]. Besides, the z-score in [7] was 0.604 (inactive); in [8], 0.19; in assay [9], 0.536; in assay [10], -0.481 (inactive); in assay [11] it was -0.527; in assay [12], -0.746 (inactive). Also, the z-score in assay [13] is 0.242 (inactive); in assay [15], 0.537 (inactive); in assay [16], -0.049 (inactive); in assay [17] it was 1.27 (inactive); in [18] it was 0.715 (inactive); in assay [19] it was 0.4. Also, the results for the composite z-score in assay [14] and in assay [20] were -1.47 (inactive) and 0.107, respectively.
Take `C[N+](C)(C)CCCCCCNC(=O)[C@H]1C[C@H]2C(=O)NCC(=O)N2[C@H]1c1cccc(OCCO)c1`: the z-score was -0.292 in assay [1]; -0.207 in assay [2]; -0.528 in [3]; 0.112 in assay [4]; 0.579 in assay [5]; -1.52 in assay [6]. Further, the z-score in [7] is -0.529 (inactive); in assay [8], 0.0573; in assay [9] it was 0.127; in [10], 0.749 (inactive); in [11], 0.547; in assay [12] it was -0.316 (inactive). Also, the z-score in [13] is -0.0342 (inactive); in [15], -0.0743 (inactive); in [16] it was 0.254 (inactive); in [17] it was -0.129 (inactive); in [18] it was -0.285 (inactive); in assay [19], -0.252. In addition, the composite z-score in [14] is -0.97 (inactive); in assay [20], 0.0402.
Consider `C[C@H]1NC(=O)C([C@@H](C)OCc2ccccc2)NC(=O)[C@@]23C(=O)N[C@@H](Cc4ccccc4)C2[C@H](C)[C@@]2(C)O[C@H]2C3/C=C/C/C=C\CNC1=O` (stereo not given in full), for which the z-score in assay [1] was 0.462; in [2] it was 1.44; in assay [3], 0.14; in assay [4], -0.0497; in assay [5] it was -0.23; in assay [6], 0.817. Also, the z-score in assay [7] was 0.346 (inactive); in assay [8], 0.0911; in assay [9] it was 0.607; in assay [10], -0.214 (inactive); in assay [11] it was -0.588; in assay [12], 0.481 (inactive). Moreover, the z-score was 0.178 (inactive) in assay [13]; 0.13 (inactive) in [15]; 0.787 (inactive) in assay [16]; 0.979 (inactive) in assay [17]; 0.545 (inactive) in assay [18]; 0.472 in assay [19]. Also, the composite z-score in [14] is 0.369 (inactive); in assay [20], -0.381.
`COCCOC(=O)N1C(=O)[C@@]2(c3ccccc31)[C@H](C(=O)N1CCCCCCC1)[C@H]1C(=O)O[C@H](c3ccccc3)[C@H](c3ccccc3)N1[C@@H]2c1ccc(O)cc1`: the z-score in assay [1] was 0.452; in [2] it was 0.688; in assay [3], 1.11; in assay [4], -0.233; in assay [5], -1.54; in assay [6], -0.229. Also, the z-score was 1.45 (inactive) in assay [7]; -0.564 in [8]; -0.21 in [9]; 0.17 (inactive) in assay [10]; 0.226 in assay [11]; -0.975 (inactive) in assay [12]. The z-score is -1.51 (inactive) in [13]; 1.32 (inactive) in assay [15]; -0.145 (inactive) in [16]; -0.0831 (inactive) in [17]; -0.303 (inactive) in [18]; -1.03 in assay [19]. Moreover, the composite z-score in assay [14] is -0.862 (inactive); in [20] it was 0.782.
In the case of `C=C(COC)C(=O)CC[C@@H](OC(=O)c1cccnc1)c1cccc(OCCO)c1`, the z-score in assay [1] is -0.0547; in assay [2] it was 0.627; in [3] it was -0.714; in assay [4] it was -3.31; in [5], -1.71; in [6] it was 0.082. Moreover, the z-score is 0.195 (inactive) in [7]; -0.26 in [8]; -1.78 in assay [9]; 0.9 (inactive) in [10]; 0.312 in assay [11]; 0.798 (inactive) in [12]. Moreover, the z-score in [13] is -0.857 (inactive); in assay [15], 0.543 (inactive); in [16], 0.544 (inactive); in assay [17], 1.16 (inactive); in assay [18] it was 0.927 (inactive); in [19], -2.55. For the same compound, the composite z-score in assay [14] was -0.289 (inactive); in assay [20], -0.162.
As to `CN(C)C(=O)[C@]1(Cc2ccccc2CN=[N+]=[N-])N=C(c2ccc(OCCCO)cc2)O[C@@H]1c1ccccc1N=[N+]=[N-]`, the z-score in assay [1] was -0.691; in assay [2], 0.287; in assay [3], -0.923; in [4] it was -1.33; in [5] it was -2.16; in assay [6] it was 0.271. In addition, the z-score is 2.38 (inactive) in [7]; -0.997 in assay [8]; -1.29 in [9]; -1.42 (inactive) in assay [10]; 0.142 in [11]; -0.0107 (inactive) in [12]. Also, the z-score in assay [13] was -1.54 (inactive); in assay [15], 0.0533 (inactive); in assay [16] it was 1.37 (inactive); in assay [17], 0.377 (inactive); in assay [18], 0.529 (inactive); in [19], -1.63. In addition, the composite z-score in assay [14] was -0.607 (inactive); in assay [20], 0.181.
On to `COC(=O)[C@@]1(Cc2ccccc2)[C@@H]2[C@@H](CC(=O)[C@H]2CC(=O)C(=O)N(C)C)CN1C(=O)c1ccccc1`, for which the z-score in assay [1] was 0.258; in assay [2] it was -0.103; in assay [3], 0.0925; in assay [4], -0.822; in assay [5], 0.397; in [6], 1.23. Besides, the z-score in assay [7] was -0.239 (inactive); in [8], 0.209; in assay [9] it was -1.31; in assay [10] it was -0.658 (inactive); in [11] it was 0.166; in assay [12] it was 1.55 (inactive). The z-score in [13] is -1.18 (inactive); in [15], 0.535 (inactive); in [16], 1.02 (inactive); in assay [17] it was -0.49 (inactive); in assay [18], -0.0021 (inactive); in [19], -0.0757. Also, the composite z-score in [14] is 0.823 (inactive); in assay [20] it was 0.0464.

Source of the values: PubChem BioAssay.
